# G9a inh: G9a (human) methyltransferase inhibition; AID 504332; Q96KQ7; Potency, µM (doses to about 102 µM), without a hit: at the top dose activity, negative = inhibition, hits mostly inhibitors; G9a H3K9 monomethylation, AlphaScreen, 2 h; 350,000 tested, 8.8% active; further: on the % scale 0 is the no-effect control and ±100 the full control effect; nearly all actives have a fitted effect of over 75% in size
#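 Methyltransferase reactions run at room temperature for 2 h (20 nM enzyme, 500 nM biotin-H3K9 peptide, 20 uM SAM) after a 15 min compound preincubation; product detected by AlphaScreen beads and anti-H3K9me1 antibody.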
# BAZ2B block: BAZ2B (human) inhibition; Q9UIF8; AlphaScreen BAZ2B-H3K14Ac peptide displacement; Potency, µM (doses to about 114 µM), inactives show at the highest dose activity change, negative = inhibition, actives largely listed as inhibitors; 360,000 tested, 4.4% active; AID 504333; further: on the % scale 0 is the no-effect control and ±100 the full control effect; nearly all actives have a fitted effect of over 60% in size
#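 Complex of BAZ2B and biotin-H3K14Ac (50 nM apiece) forms over 30 min at RT, then faces library compounds up to 110 uM for another 30 min; AlphaScreen beads added, 20 min dark incubation, luminescence read.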
# L3MBTL1 inh: inhibitors of human L3MBTL1 | AlphaScreen L3MBTL1–H3K9me1 peptide binding | Q9Y468 | Potency, µM (highest dose often 57.1 µM), without a hit: at the highest dose activity, negative = inhibition, hits mostly inhibitors | 230,000 tested, 0.66% active | AID 485360; further: on the % scale 0 is the no-effect control and ±100 the full control effect; nearly all actives have a fitted effect of over 60% in size
#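 L3MBTL1 50 nM + b-AHA-H3(1-15)K9me1 75 nM, 30 min RT; compound added, 30 min RT; streptavidin donor/Ni-chelate acceptor beads 10 ug/mL each final, 30 min RT dark; AlphaScreen read.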
# HP1b binding inh: blocks HP1-beta chromodomain binding to methylated histone tails; P83916; AlphaScreen HP1-beta / biotin-H3K9me3 peptide binding; Potency, µM (highest dose often 114 µM), inactives show top-dose activity change, negative = inhibition, usual class: inhibitors; 390,000 tested, 0.56% active; further: nearly all actives have a fitted effect of over 70% in size
#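 HP1-beta protein (50 nM final) preincubated 30 min at room temperature with biotinylated H3(1-18)K9me3 peptide (50 nM) in PBS pH 7.4, 0.01% Tween-20, then compound added for 30 min. AlphaScreen streptavidin donor/nickel chelate acceptor beads (10 ug/mL final), 30 min dark, luminescence read.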
# JMJD2A Tudor: inhibitors of human JMJD2A Tudor domain; O75164; AlphaScreen JMJD2A-Tudor / H3K4me3 peptide binding; 390,000 tested, 4.4% active; Potency, µM (doses to about 114 µM), for inactives: at the top dose activity change, negative = inhibition, usual class: inhibitors; AID 504339; further: on the % scale 0 is the no-effect control and ±100 the full control effect; nearly all actives have a fitted effect of over 50% in size
# * = called active by the depositor; u = inconclusive; x = no result shown; [ ] = remark or other dose. A selection: hits, their analogues and other compounds. The true share with any hit is near 11%. The call rests on the fitted dose curve; in most records, active means well fitted inhibition curve with a large enough effect; inconclusive means small, poorly fitted or top-dose-only effect; inactive means no such curve, though single readings can be large or run the other way. Potency means the concentration at half of the fitted maximal effect.
SMILES,G9a inh,BAZ2B block,L3MBTL1 inh,HP1b binding inh,JMJD2A Tudor
COc1ccc(/C=C2/C(=O)NC(=O)N(Cc3ccco3)C2=O)cc1,10µM*,32µM*,8.9µM*,x,x
Cn1ccnc1,11%[12.7 µM],x,x,x,x
O=[N+]([O-])c1cccc(CN2CCN(Cc3ccc(Cl)cc3)CC2)c1,3.5µM*,20µM*,-20%,u,0.79µM*
CC/C(CC(c1ccccc1)c1c(O)c2ccccc2oc1=O)=N\NC(N)=S (stereo not given),-6%[59 µM],-1%,-10%,u,3.2µM*
Cc1ccc(/C=C2/C(=O)NC(=O)N(Cc3ccc(F)cc3)C2=O)o1,x,-16%,x,x,x
Cc1ccc(NC(=O)Cn2c(=O)cc(-c3ccccc3)c3c(C)nn(C)c32)c(Cl)c1,7%[59 µM],0%,x,50%,-19%
CC1Cc2cc3c(cc2C(c2ccc(N)cc2)=NN1)OCO3 (stereo not given),8.9µM*,x,x,x,x
COc1ccc2c(c1)CC1(CN2C)C(=O)NC(=O)N(c2ccc(F)cc2)C1=O (stereo not given),20µM*,4%,-5%,55%,-22%
COc1ccc(-c2nc3ccccc3c(=O)n2-c2ccc(OC)cc2)cc1,-3%[0.501 µM],-5%,-1%,28%,-12%
N#CC(C#N)=NNc1ccc(S(N)(=O)=O)cc1,-1%[12.7 µM],u,x,35µM*,-19%[11.4 µM]
O=C(c1ccco1)N1CCC2(CC1)CN(Cc1ccncc1)C2,9%[12.7 µM],x,x,x,x
CC1CCCN(CC(=O)N2CCCc3ccccc32)C1 (stereo not given),-1%[59 µM],13%,14%[11.4 µM],24%,1%
C[C@]12CC[C@@H]3c4cc(O)c(O)cc4CC[C@H]3[C@@H]1CC[C@@H]2O,8.9µM*,u,x,u,13µM*
COc1cccc(NC(=O)c2cccn(Cc3ccccc3C)c2=O)c1,36%[59 µM],-4%,x,27%[57 µM],-10%
OCCNc1c2c(nc3ccccc13)CCCC2,-10%,0%,-1%,55%,17%
Cc1ccccc1-n1c(/C=C/c2c(C)[nH]c3ccccc23)nc2ccccc2c1=O,-46%[59 µM],-17%,x,36%,-30%
COc1ccc(CCN(C)Cc2ccc(F)cc2F)cc1OC,10µM*,u,x,u,4µM*
O=[N+]([O-])c1cc(I)c(O)c(I)c1,6%[59 µM],x,x,x,x
CSc1cccc(NC(=O)C2CCN(C(=O)c3cnn(-c4ccccc4)c3-n3cccc3)CC2)c1,u,u,x,2%,-34%
CCOc1cc2c(cc1OCC)-n1cccc1C(c1ccccc1O)NC2 (stereo not given),50µM*,50µM*,x,u,50µM*
Cc1cccc(-c2nc(CN3C(=O)CN=C(c4ccccc4)c4ccccc43)c(C)o2)c1,u,22µM*,x,-21%,u
Cn1c(O)c(C2=NN(C(=O)CCl)C(c3ccccc3)C2)c(=O)n(C)c1=O (stereo not given),32µM*,-38%,-4%,24%,22µM*
Cc1ccccc1Cn1cccc(C(=O)Nc2cc(Cl)ccc2C#N)c1=O,8%[59 µM],12%,x,11%[57 µM],-11%
O=[N+]([O-])c1cc([As](=O)(O)O)ccc1O,-3%[12.7 µM],-4%,u,26%,89µM*
Nc1ccc(N)cc1,13µM*,x,x,x,x
SMILES,G9a inh,BAZ2B block,L3MBTL1 inh,HP1b binding inh,JMJD2A Tudor
c1ccc2nc3ccccc3nc2c1,45µM*,-3%,-3%,41%,-23%
O=C1CC2OCC=C3CN4CC[C@@]56c7ccccc7N1C5C2C3CC46 (stereo not given in full),-32%[2.33 µM],x,x,x,x
COc1cc(/C=C2/C(=O)N(c3ccccc3)N=C2C)ccc1OS(=O)(=O)c1ccccc1,35µM*,28µM*,u,x,x
Cc1ccc(N2C(=O)NC(=O)/C(=C\c3cc(C)n(-c4cc(C(=O)O)cc(C(=O)O)c4)c3C)C2=O)cc1,35µM*,u,x,u,32µM*
CN(C)c1ccc(/C=C/C=C2/C(=O)NC(=O)N(c3ccccc3)C2=O)cc1,16µM*,13µM*,u,16µM*,u
C/C(=C\c1csc(C)n1)[C@@H]1C[C@@H]2O[C@]2(C)CCC[C@H](C)[C@H](O)[C@@H](C)C(=O)C(C)(C)[C@@H](O)CC(=O)O1,7%[12.7 µM],x,x,x,x
O=C1OC(=O)c2c(Br)c(Br)c(Br)c(Br)c21,-24%[0.501 µM],u,-5%,46%,u
CC[N@+]1(C)CCC[C@@H](OC(=O)C(O)(c2ccccc2)c2ccccc2)C1,14%[21.5 µM],x,x,x,x
COc1cccc(CNCCc2ccc3c(c2)OCO3)c1OC,9%[0.501 µM],56µM*,-6%[2.29 µM],-13%,79µM*
CC(=O)OC1CCC23C(=O)OC45CCC(C6=CC(=O)OC6)C4(C)CCC2C5CCC3(O)C1 (stereo not given),-31%[2.33 µM],x,x,x,x
Fc1ccc(CCNCc2ccccc2Cl)cc1,2%[12.7 µM],4%,x,40%,3%
c1cncc(C2CCCCN2Cc2ccc3c(c2)OCO3)c1 (stereo not given),79µM*,u,-2%,1%,-33%
COc1cc(N2CCOCC2)ccc1/C=C1\C(=O)NC(=O)N(Cc2ccc3c(c2)OCO3)C1=O,40µM*,u,x,-10%,-31%
Cn1nc(-c2ccccc2)nc2c(=O)n(C)c(=O)nc1-2,x,x,x,10%[57 µM],-6%[57.1 µM]
Cc1cc(OCC(=O)N2CCN(CCc3ccncc3)CC2)cc(C)c1Cl,-2%[59 µM],-9%,x,38%,-8%
CN1C(=O)C(=Cc2ccccc2OCc2ccc(Cl)cc2)C(=O)N(C)C1=O,-14%[59 µM],9%,1%,24%,4%
c1ccc(Nc2ccc(Nc3ccccc3)cc2)cc1,10%[0.501 µM],28µM*,u,u,20µM*
COc1ccc(C(=O)CN2CCOCC2)cc1F,28µM*,-12%,12%,34%,-31%
S=P(c1ccccc1)(c1ccccc1)c1c[nH]c2ccccc12,x,x,x,x,-35%
Cn1c(=O)n(C)c2cc(N3CCCC3)c(NC(=O)Nc3ccccc3)cc21,-34%[59 µM],50µM*,x,6%,-22%
Cc1ccc(C2CC(=O)C(C=NCCN3CCN(C(=O)Cc4ccccc4)CC3)=C(O)C2)cc1 (stereo not given),u,6%,4%,17%,2%[57.1 µM]
CC(C)=CCC/C(C)=C/CN(CC(C)O)CC(C)O (stereo not given),10µM*,-4%,-11%[11.4 µM],u,3.2µM*
O=P(O)(O)c1ccccc1OCCOCCOCCOCCOc1ccccc1P(=O)(O)O,10µM*,-34%,x,47%,-8%
CC[C@H](CO)NC(=O)[C@H]1C=C2c3cccc4[nH]cc(c34)C[C@@H]2N(C)C1,7.9µM*,x,x,x,x
Cc1ccc(CCNC(=O)Cn2nc(C)c3c(C)n(-c4ccc(C)cc4)nc3c2=O)cc1,-2%[59 µM],u,x,43%,5%
Cc1c(C(c2ccccc2Cl)c2c(O)c3ccccc3oc2=O)c(=O)n(-c2ccccc2)n1C (stereo not given),14%,1%,-4%,29%,5%
Cc1ccc(N)c(C(=O)c2ccc(Br)cc2)c1,16µM*,40µM*,x,u,28µM*
Oc1ccc2c3c1O[C@H]1[C@@H](O)CC[C@@]4(O)C(C2)N(CC2CCC2)CCC314 (stereo not given in full),31%[12.7 µM],x,x,x,x

# High-throughput results deposited in PubChem by National Center for Advancing Translational Sciences (NCATS).
